TSG101-PTAP inh: blocks PTAP/TSG101 interaction to inhibit HIV-1 budding; AID 493005; 340,000 tested, under 10 active; Fluorescence polarization, FITC-PTAP peptide / Tsg101 binding; Q99816; Potency, µM (doses to about 115 µM), without a hit: at the highest dose activity change, negative = inhibition, most hits filed as inhibitors; active = well fitted inhibition curve with a large enough effect in the main read-out, with a control signal flat, not every such curve was filed as active; inconclusive = small, poorly fitted or top-dose-only effect, or effect the other way, or a change in a side signal; inactive = no such curve, though single readings can be large or run the other way; also: % of control where 0% means no effect
Target sequence (Q99816 whole entry, looked up): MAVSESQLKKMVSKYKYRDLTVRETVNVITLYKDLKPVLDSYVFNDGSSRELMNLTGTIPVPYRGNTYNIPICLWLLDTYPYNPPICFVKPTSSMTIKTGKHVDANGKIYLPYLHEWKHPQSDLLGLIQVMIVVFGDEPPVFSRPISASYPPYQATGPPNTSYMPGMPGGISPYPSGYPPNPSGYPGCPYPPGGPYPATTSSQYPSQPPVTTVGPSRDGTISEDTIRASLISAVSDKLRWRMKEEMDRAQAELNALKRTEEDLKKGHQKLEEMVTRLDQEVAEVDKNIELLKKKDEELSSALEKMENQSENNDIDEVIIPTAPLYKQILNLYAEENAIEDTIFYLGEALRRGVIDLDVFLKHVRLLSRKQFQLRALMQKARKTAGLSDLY
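Steps: Tsg101 binding domain dispensed (10 uM final), compounds pinned in DMSO, FITC-labeled PTAP-motif peptide added (50 nM final); after 20 min binding at room temperature, polarization measured.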
KB-3-1 cytotox: KB-3-1 parental cell cytotoxicity | hit rate 1.4% among 400,000 | Potency, µM (series often up to 46.1 µM), actives largely listed as cytotoxic | AID 1347075 | KB-3-1 viability, CellTiter-Glo ATP luminescence, 72 h; also: % is scaled to controls: 0 for no effect and ±100 for the full control effect; nearly all actives have a fitted effect of over 60% in size
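Luminescent ATP read-out (CellTiter-Glo) measures survival of drug-naive KB-3-1 cells after 72 h compound exposure at 37 °C. Titration series was screened from lowest to highest concentration, with DMSO vehicle plates as background controls.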
KB-V1 cytotox: KB-V1 MDR subline cytotoxicity; KB-V1 MDR cells viability, CellTiter-Glo, 72 h; Potency, µM (doses to about 46.1 µM), actives largely listed as cytotoxic; hit rate 3.4% among 400,000; AID 1347076; also: % is scaled to controls: 0 for no effect and ±100 for the full control effect; nearly all actives have a fitted effect of over 60% in size
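Potencies derive from concentration-effect curves fitted to normalized luminescence (CellTiter-Glo) of KB-V1 cells treated for 72 h at 37 degrees C in phenol-red-free DMEM containing 10% FBS.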
MCF10A rerep: inducers of DNA re-replication in MCF 10A breast cells; MCF 10A DNA re-replication, Hoechst nuclear intensity, 48 h; Potency, µM (titrated, usually from 46.1 µM), without a hit: at the top dose activity, positive = re-replication, hits mostly activators; hit rate 2.9% among 350,000; also: % of control where 0% means no effect; nearly all actives have a fitted effect of over 50% in size
PINK1 modulator: modulators of PINK1 expression; PINK1 immunofluorescence, high-content cytometry, 24 h; Potency, µM (highest dose often 76.6 µM), for inactives: at the highest dose activation (PINK1 increase), most hits filed as activators; hit rate 0.2% among 410,000; active = well fitted activation curve with a large enough effect; inconclusive = small, poorly fitted or top-dose-only effect; cell line not stated here; also: % of control where 0% means no effect; nearly all actives have a fitted effect of over 65% in size
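Compound titrations (5 concentrations, 24 h) on a stable cell line; DMSO and CCCP controls. Endpoint: fixed-cell PINK1 immunofluorescence with mitochondrial, cell and nuclear markers, scanned by microplate cytometer.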
SW480 rereplic: inducers of DNA re-replication in SW480 colon cancer cells; SW480 DNA re-replication, Hoechst DNA content imaging, 48 h; Potency, µM (top dose mostly 46.1 µM), for the others: at the highest dose re-replication activation, most hits filed as activators; hit rate 1.8% among 340,000; also: % of control where 0% means no effect; nearly all actives have a fitted effect of over 55% in size
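Image-based read-out: total Hoechst fluorescence of nuclei (405 nm excitation, 500-530 nm emission), with hits raising the fraction of high-intensity nuclei. SW480 colon cells incubated 48 hr with compounds at 37 C.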
Active calls of the source: *; i = inactive; u = inconclusive; x = no result given; [ ] = dose if it differs, or a comment. A selection: hits, their analogues and other compounds. The true share with any hit is near 6.8%. Unless noted, calls follow the shape of the dose curve; as a rule, active = well fitted curve in the direction sought with a large enough effect; inconclusive = small, poorly fitted or top-dose-only effect, or another doubt; inactive = no such curve, though single readings can be large; an effect the other way counts as inactive or inconclusive. Potency is read from the fitted curve at half-maximal effect.

SMILES	TSG101-PTAP inh	KB-3-1 cytotox	KB-V1 cytotox	MCF10A rerep	PINK1 modulator	SW480 rereplic
COc1cc(CN(C)c2ncnc3sccc23)ccc1OC(F)F	1%	u	8.2µM*	8%	0%	-5%
COc1ccc(CNC(=O)[C@H](Cc2c[nH]c3ccccc23)NC(=O)[C@@H]2Cc3ccccc3CN2)cc1	-8%	i	i	15%	2%	10%
COc1ccc(Cl)cc1NC(=O)c1nnn(Cc2cccc(C(F)(F)F)c2)c1N	x	i	u	x	4%	x
CO[C@H]1[C@H](NC(=O)c2ccco2)c2ccccc2C12CCN(Cc1cnc(N(C)C)s1)CC2	x	x	x	x	1%	x
Cc1ccc(CN2CCSc3ccc(C(=O)N4CCN(c5cc(C)ccc5C)CC4)cc32)cc1	x	i	i	x	3%	x
CCC1CN(Cc2cn[nH]c2-c2ccccc2)Cc2cc(OC)ccc2O1 (stereo not drawn)	x	x	x	x	1%	x
COc1ccccc1NS(=O)(=O)c1ccc2oc(SCc3ccc(C#N)cc3)nc2c1	0%	i	9.2µM*	3%	-1%	20%
CC(=O)Nc1cccc(C(=O)/C=C/c2ccc(C)cc2)c1	0%	u	i	21µM*	-2%	u
Cc1cc(NN)nc2ccc(Cl)cc12	-13%	u	13µM*	18%	-3%	u
Cc1ncoc1C(=O)NCc1nc(-c2cccc(NC(=O)c3ccccn3)c2)oc1C	x	x	x	x	0%	x
CC(=O)N1CC=C2C(C#N)=C(N)C(C#N)(C#N)C(CCc3ccccc3)C2C1 (stereo not drawn)	1%	u	i	5%	2%	-4%
Cn1c(=NC(=O)C2=NNC(=O)CC2)sc2ccccc21	-3%	3.3µM*	1.5µM*	3%	0%	-1%
O=C(CSCc1cccc(CSCC(=O)Nc2ccc3ccccc3c2)n1)Nc1ccc2ccccc2c1	-10%	u	23µM*	-4%	0%	2%
CC(=O)Nc1ccc(Nc2cc(C(C)C)nc3c(-c4ccccc4)c(C)nn23)cc1	-12%	5.8µM*	i	u	0%	u
N#Cc1cc2ccccc2nc1SCC(=O)Nc1ccc(S(=O)(=O)N2CCCC2)cc1	x	i	4.1µM*	24%	3%[38.3 µM]	14%
Cc1ccc(C=Nc2ccccc2C(N)=O)s1	0%	23µM*	i	3.7µM*	4%	4.6µM*
O=C(NCc1ccc(F)cc1)c1ccc(CS(=O)(=O)c2ccc(Br)cc2)o1	-9%	i	13µM*	u	0%	-12%
O=[N+]([O-])c1ccc(Oc2cccnc2)c([N+](=O)[O-])c1	-3%	u	i	5.8µM*	18%	u
Cc1ccc(C)c(N(CC(=O)Nc2cc(Cl)ccc2Oc2ccccc2)S(C)(=O)=O)c1	0%	u	21µM*	7%	1%	2%
COc1ccc(Br)cc1CNC(=O)CSc1n[nH]c(-c2ccccc2)n1	x	u	i	x	0%	x
CCOc1ccc(-c2cc(OC(=O)c3ccccc3)c3c(C)oc(C)c3c(=O)c2)cc1	x	i	i	x	1%	x
Cc1ccc(N=C2NC(=O)/C(=C/c3cccn3C)S2)c(C)c1	0%	i	23µM*	-6%	15%	-100%
CC(=O)c1c(C)[nH]c(C(=O)NCCc2ccc(Cl)cc2)c1C	0%	i	i	3.7µM*	3%	-15%
CCOC(=O)c1c(C)c(C(=O)NCc2cccs2)c(C)n1CC	0%	i	15µM*	-2%	1%[38.3 µM]	-8%
CCN1C(=O)C(CC(=O)Nc2ccc(OC)cc2)N(CCc2ccccc2)C1=S (stereo not drawn)	0%	u	21µM*	7%	u	-5%
Cc1ccc(Cc2c(-c3ccco3)nc3c4ccccc4ccn23)cc1	x	i	u	x	30%	x
CCn1ncc(C2=NOC(C(=O)Nc3cnn(C45CC6CC(CC(C6)C4)C5)c3)C2)c1C (stereo not drawn)	-5%	u	3.3µM*	-8%	0%[38.3 µM]	18%

Screens (PubChem)
